From PubChem
Sampled rows, rich in hits. Any-hit rate of the full collection: about 1.1%.
E-sel TNF inh = blocks E-selectin expression induced by TNF alpha. HUVEC TNFa-induced E-selectin immunofluorescence, high content. inhibition, % at 2 µM. 120,000 compounds, 0.71% hits. AID 1246;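 active means inhibition above the batch mean plus 3 SD, and confirmed as a hit on visual image review, cut at about 43% in these data; inconclusive means passes the inhibition cutoff but fails visual image review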;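 further: 0% = TNF-stimulated DMSO wells and 100% = unstimulated control wells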
cytoskel mod = alters cytoskeleton assembly in HUVEC cells; HUVEC TNFa F-actin phalloidin imaging, high content; inhibition, % at 2 µM; 91,000 compounds, 0.18% hits;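 active means inhibition above the batch mean plus 3 SD and confirmed as a hit by visual image inspection, cut at about 30% in these data, passing the limit was not always enough; inconclusive means above the inhibition threshold but rejected on visual inspection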
VCAM1 TNFa inh = reduces TNF alpha induced VCAM1 expression in HUVEC; inhibition, % at 2 µM; HUVEC TNFa-induced VCAM-1 immunofluorescence, high-content imaging; 95,000 compounds, 0.48% hits; AID 802;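 active means inhibition above the batch mean plus 3 SD, with images confirmed as a hit by eye, cut at about 37% in these data; inconclusive means inhibition above that limit but hit not confirmed in images; inactive means inhibition not above that limit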;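 further: 0% = TNF-stimulated DMSO wells and 100% = unstimulated control wells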
TNFa cytotox = toxic to HUVEC cells under TNF alpha stimulation | cell count reduction, % at 2 µM | 93,000 compounds, 0.17% hits | AID 848 | HUVEC TNFalpha-stimulated, Hoechst cell count, imaging;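 active means cell count reduction exceeding the screen mean by over 5 SD, scaled to untreated wells per plate, cut at about 78% in these data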;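 further: cells counted after 24 h of TNF alpha exposure following the 1 h pretreatment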
* = called active by the depositor; ? = inconclusive; · = no result given.

SMILES	E-sel TNF inh	cytoskel mod	VCAM1 TNFa inh	TNFa cytotox
CN1CCC(N(C)C(=S)NC(=O)C23CC4CC(CC(C4)C2)C3)CC1	79*	·	·	·
COc1ccc(N=C2SC(C(=O)O)CC(=O)N2C)cc1 (stereo not given)	-1	-19	-4	-30
Cc1cccc(NC(=O)CC2SC(=O)N(c3ccccc3)C2=O)c1 (stereo not given)	2	-35	96*	78*
CC(C)C(c1nnnn1Cc1ccc2c(c1)OCO2)N1CCN(c2ccccc2)CC1 (stereo not given)	-25	-14	6	-24
COc1ccc(OC)c(C(=O)c2ccc(C(=O)Nc3cccc4ccccc34)cc2)c1	42	·	·	·
N#C/C(C(=O)NCc1ccco1)=C1/SC(Cc2ccc(Cl)cc2)C(=O)N1c1ccccc1 (stereo not given)	-4	-6	-15	-8
COc1cccc(Nc2nc(C)cc(C)c2C#N)c1	-7	2	-6	-16
CCCn1c(=NC(=O)c2ccco2)c(C(=O)OCC)cc2c(=O)n3ccccc3nc21	58*	-7	-9	13
COc1ccc(OC)c(-c2cc(C(=O)Nc3c(C)nn(Cc4ccc(Cl)cc4)c3C)no2)c1	·	8	-11	7
CCOC(=O)C1C(=O)C=C(c2ccc(C)cc2)CC1c1cccc([N+](=O)[O-])c1 (stereo not given)	-69	·	·	·
COc1ccc2occ(C(C)=O)c2c1	-8	-11	2	-16
CCCSc1cc(=O)n(-c2ccc(F)cc2)nc1C(=O)OCC	-24	·	·	·
COc1ccc(N=C2SCC(=O)N2c2ccc(OC)cc2)cc1	87*	-7	-15	-9
CC(C)(C)c1ccc(OCCCNCc2ccccc2)cc1	95*	·	·	·
CCOC(=O)c1cnn(-c2nc3c(C)cccc3s2)c1C	-30	36*	92*	90*
CS(=O)(=O)c1ccc(Cl)c(NC(=O)c2ccc3ccccc3c2)c1	64*	·	·	·
Cc1ccc(C(=O)CCC(=O)N2CCN(C(=O)c3ccco3)CC2)cc1	3	·	·	·
CN(C)c1nc(C=C(C#N)C#N)c(Cl)n1-c1ccc(F)cc1	87*	·	·	·
O=C(c1cccs1)N(C(=O)c1cccs1)c1ccc(Br)cn1	45*	-1	16	-11
N/C(=N\c1nc(CSc2ccc(Cl)cc2)cc(=O)[nH]1)Nc1cccc2ccccc12	70*	9	-5	-4
Cc1ccc(Cn2ncc3c(N4CCN(C5CCCC5)CC4)ncnc32)cc1	100*	·	·	·
COC(=O)c1ccccc1NC(=O)c1ccc(-c2cccc(Cl)c2)o1	44*	?	·	·
COC(=O)c1cc(Br)c(=O)n(Cc2ccncc2)c1	64*	14	8	6
CCOC(=O)N1CCC(NC(=O)CN2C(=O)CSc3nc(C)cc(C)c32)CC1	83*	-1	-4	-14
CCS(=O)(=O)N1CCCC(C(=O)NCc2cccc(OC)c2)C1 (stereo not given)	53*	3	27	11
SMILES	E-sel TNF inh	cytoskel mod	VCAM1 TNFa inh	TNFa cytotox
COc1ccc(/C=N/NC(=O)Cc2cc(OC)c(OC)cc2[N+](=O)[O-])cc1	-21	·	·	·
COc1ccccc1CNC(=O)COC(=O)CCC(=O)c1cccs1	-9	·	·	·
COC(=O)Cn1cnc2c1c(=O)n(C)c(=O)n2C	100*	0	-8	·
O=C(O)C1CCCN1S(=O)(=O)c1ccc(Br)s1 (stereo not given) (tested in a mixture with another compound)	90*	7	-10	-12
O=C(Cn1ncc2c1-c1ccccc1OC2)N1CCc2ccccc21	·	13	-10	-3
Cn1c(NCc2c[nH]c3ccccc23)nc2ccccc21	-31	·	58*	-25
COc1ccc(Nc2nc(N3CCCC3)nc3ccccc23)c(OC)c1	-16	6	94*	6
CC(C)N1CC(O)=C(c2nc3ccccc3[nH]2)C1=N	·	·	·	100*
O=C(CCn1nnc2ccccc21)Nc1nnc(Cc2ccc(F)cc2)s1	47*	·	·	·
Cc1cc(C)nc(N/N=C/c2cc3c(cc2[N+](=O)[O-])OCO3)n1	2	·	·	·
Cc1ccc(NC(=O)Nc2ccc3c(c2)N(C)C(=O)CS3)nc1	94*	-11	22	25
C=CCn1c(SCC(=O)NC)nc2sc3c(c2c1=O)CCC3	80*	1	9	-11
Cc1ccc(C(=O)CSc2nnc(COc3ccc(C#N)cc3)n2-c2ccccc2)cc1	4	8	96*	8
Cc1ccc(C2(C)NC(=O)N(CCOc3ccccc3)C2=O)cc1 (stereo not given)	82*	23	17	4
COC(=O)C1=C(COc2ccc(C=O)cc2OC)NC(=O)NC1c1cc(C)ccc1C (stereo not given)	1	·	·	·
COc1ccc(S(=O)(=O)N(C)C)cc1NC(=O)Cc1cccs1	-3	·	·	·
CNC(=O)COC(=O)[C@@H](Nc1ccc(S(=O)(=O)N2CCOCC2)cc1[N+](=O)[O-])C(C)C	40	·	·	·
O=C(N/N=C/c1ccc(C(F)(F)F)cc1)c1ccc(O)cc1	78*	·	·	·
CCC(Sc1nc2c(c(=O)n1CC)SC(C)C2)C(=O)OC (stereo not given)	65*	-16	-18	10
CC(=O)N[C@@H](Cc1c[nH]c2ccccc12)C(=O)OCC(=O)Nc1ccc(Cl)c(S(=O)(=O)N(C)C)c1	62*	·	·	·
CN(Cc1ccccc1)C(=S)NC(=O)C1CCCCC1	93*	·	·	·
O=C(Nc1ccccc1C(=O)NCc1ccccc1)c1ccccc1	17	-16	3	18
CCOC(=O)C1CCN(C(=S)Nc2cccc(C)c2C)CC1	-1	·	·	·
Cc1ccc(NC(=O)COC(=O)C2CC(=O)N(Cc3ccccc3)C2)cc1F (stereo not given)	8	·	·	·
Cc1ccc(S(=O)(=O)N/N=C/c2ccc(OCC(=O)NC(C)C)cc2)cc1	10	27	-11	-7
SMILES	E-sel TNF inh	cytoskel mod	VCAM1 TNFa inh	TNFa cytotox
O=[N+]([O-])c1ccc(O)c(/C=N/Nc2nn[nH]n2)c1	-26	·	·	·
O=C(CN1C(=O)C2CCc3[nH]c4ccccc4c3C2C1=O)N1CCCC1 (stereo not given)	·	-27	68	86*
O=c1ccc(Cl)cn1Cc1ccccc1F	3	13	19	-19
Cc1csc(NC(=O)CSc2nnc(CCNC(=O)c3cccs3)n2C)n1	3	-4	16	4
COc1cccc(CSc2nc3ccccc3cc2C=O)c1	-34	5	90*	31
N=c1occ(C(=O)c2cc(F)ccc2O)cc1C(=O)NC1CCCCC1	16	·	·	·
Cn1cnnc1SCC(=O)c1c(N)n(Cc2ccccc2)c(=O)n(C)c1=O	-28	·	·	·
C=CCNC(=S)NNC(=O)c1ccc(OCC)cc1	53*	13	0	-7
Cn1c(SC2=CS(=O)(=O)c3ccccc32)nc2ccccc21	62*	13	8	12
CCCCN1C(=O)C2C3C=CC(C2C1=O)C1C2C(=O)N(CCCC)C(=O)C2C31 (stereo not given)	72*	·	·	·
Cc1cc(NC(=O)CSCC(=O)N(c2cccc(Cl)c2)C(C(=O)NC2CCCCC2)c2ccc(O)c(O)c2)no1 (stereo not given)	2	·	·	·
Cn1nnnc1SCC(=O)Nc1cccc([N+](=O)[O-])c1	76*	·	·	·
CC[n+]1c(/C=C2/C=C(C)CC(C)(C)C2)sc2ccc(OC)cc21	67*	-18	3	-23
COc1ccc(Cl)cc1S(=O)(=O)N1CCCC1	3	8	16	-7
CCCCNC(=O)OC1CCS(=O)(=O)C1 (stereo not given)	-26	8	8	-28
O=C(Nc1nccs1)c1nc(-c2ccccc2)n(-c2ccccc2)n1	43*	-1	-7	-11
